DT40 TDP1 no CPT = qHTS for Inhibitors of human tyrosyl-DNA phosphodiesterase 1 (TDP1): qHTS in cells in absence of CPT | DT40 Tdp1-/- hTDP1 cells, no CPT, ATP luminescence, 48 h | Potency, µM (titrated, usually from 46.2 µM), inactives show at the top dose activity change, negative = growth inhibition, actives largely listed as inhibitors | 15% of 420,000 active | AID 686978, 2013; further: nearly all actives have a fitted effect of over 55% in size
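Cells were dispensed at 400 per well, compounds added by pin tool, plates incubated ≥48 hr at 37 °C, then CellTiter-Glo added for 30 min at room temperature before luminescence reading. Line: DT40 Tdp1-/- complemented with hTDP1; camptothecin omitted.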
KB-3-1 tox = KB-3-1 parental cell cytotoxicity; 1.4% of 400,000 active; KB-3-1 viability, CellTiter-Glo ATP luminescence, 72 h; Potency, µM (series often up to 46.1 µM), usual class: cytotoxic; AID 1347075; further: nearly all actives have a fitted effect of over 60% in size
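Luminescent ATP read-out (CellTiter-Glo) measures survival of drug-naive KB-3-1 cells after 72 h compound exposure at 37 °C. Titration series was screened from lowest to highest concentration, with DMSO vehicle plates as background controls.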
DT40 TDP1 CPT = growth inhibition of DT40 Tdp1-/-;hTDP1 cells with camptothecin (screen for TDP1 inhibitors); chicken DT40 Tdp1-/-;hTDP1 cells + 20 nM CPT, ATP luminescence, 48 h; Potency, µM (doses to about 46.2 µM), inactives show top-dose activity change, negative = growth inhibition, actives largely listed as inhibitors; 12% of 420,000 active; further: nearly all actives have a fitted effect of over 55% in size
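Chicken DT40 Tdp1-/- cells stably complemented with human TDP1 were seeded at 400 cells/well in medium containing 20 nM camptothecin, exposed to pin-transferred compounds, and grown at 37 °C for at least 48 hr. Viability was read as ATP luminescence.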
KB-V1 cytotox = KB-V1 MDR subline cytotoxicity | KB-V1 MDR cells viability, CellTiter-Glo, 72 h | Potency, µM (highest dose often 46.1 µM), usual class: cytotoxic | 3.4% of 400,000 active; further: nearly all actives have a fitted effect of over 60% in size
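Drug-selected KB-V1 cells, grown in DMEM lacking phenol red with 10% FBS, receive compound titrations; after three days at 37 degrees C, surviving cell ATP is quantified by CellTiter-Glo luminescence and responses normalized and curve-fitted.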
HT1080 IDH1KD tx = HT-1080 IDH1 knockdown cell toxicity (counter line); HT-1080 IDH1 knockdown viability, ATP luminescence, 48 h; Potency, µM (doses to about 46.1 µM), inactives show at the highest dose activity, negative = toxicity, usual class: cytotoxic; 2% of 360,000 active; AID 686971;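 further: 0% = DMSO wells and -100% = cell-free medium wells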
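% activity derives from luminescence (CellTiter-Glo), normalised to DMSO and no-cell wells. HT-1080-IDH1KD cells, 750/well, had 48 h compound exposure at 37 °C.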
HT1080-NT tox = kills 2HG-producing HT-1080-NT fibrosarcoma cells; 1.6% of 360,000 active; HT-1080-NT fibrosarcoma viability, CellTiter-Glo ATP luminescence, 48 h; Potency, µM (titrated, usually from 46.1 µM), for inactives: top-dose activity, negative = less viability, hits mostly cytotoxic;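 further: NT is the 2HG producing partner of a matched IDH1 knockdown line; 0% = DMSO-treated cells and -100% = media-only wells without cells; nearly all actives have a fitted effect of over 55% in size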
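Toxicity toward the 2HG-producing NT line was scored as %Activity, normalised to DMSO and no-cell wells, from CellTiter-Glo luminescence after 48 hours' treatment.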
* = called active by the depositor; i = inactive; u = inconclusive; x = no result shown; [ ] = remark or other dose. A selection: hits, their analogues and other compounds. The true share with any hit is near 19%. The call rests on the fitted dose curve; in most records, active means well fitted curve in the direction sought with a large enough effect; inconclusive means small, poorly fitted or top-dose-only effect, or another doubt; inactive means no such curve, though single readings can be large; an effect the other way counts as inactive or inconclusive. Unless noted, on the % scale 0 is the no-effect control and ±100 the full control effect; potency means the concentration at half of the fitted maximal effect.

SMILES	DT40 TDP1 no CPT	KB-3-1 tox	DT40 TDP1 CPT	KB-V1 cytotox	HT1080 IDH1KD tx	HT1080-NT tox
CCOc1ccc(-c2n[nH]c(C)c2Oc2ccc(OC)cc2)c(O)c1	10.3µM*	i	20.6µM*	i	u	u
CSc1cccc(CN2CCC(Oc3ccc(C(=O)N4CCCCC4)cc3)CC2)c1	-25.3%	u	u	i	u	u
Cc1ccc(OCC(=O)N2CCN(c3nnc(-c4ccc(C)cc4)c4ccccc34)CC2)cc1	23.1µM*	16.4µM*	16.4µM*	2.59µM*	u	14.1µM*
CC(C)(C)C(=O)Cn1ncc(N2CCCC2)c(Br)c1=O	-13.3%	i	9.9%	i	3.0%	3.4%
O=C(O)c1cccc(NC(=O)c2ccccc2)c1	3.0%	i	-18.2%	u	-9.6%	-11.1%
O=C(c1ccc(S(=O)(=O)Nc2ccccc2Cl)cc1)N1CCCC1	15.9%	i	-8.5%	i	2.6%	0.4%
COc1ccc(-c2cc(=O)oc3c(C)c(O)c(CN(C)C)cc23)cc1	-29.6%	i	u	2.31µM*	-8.6%	-10.1%
Clc1ccc2nc(-c3ccccc3)c(Cc3ccccc3)n2c1	18.4µM*	u	u	i	9.9%	17.6%
C=CCn1c(C)cc(C(=O)CN2NS(=O)(=O)c3ccccc3C2=O)c1C	3.66µM*	u	4.61µM*	u	18.4µM*	16.4µM*
COc1cccc(NC(=O)c2ccn(C)n2)c1	-3.6%	i	-19.9%	i	-0.7%	0.4%
CC(C)C(=O)Nc1cccc(-c2csc(-c3ccccc3)n2)c1	u	i	u	i	u	u
CSCCC(C(=O)Nc1c(C)cccc1C)N(C)CCc1ccccc1 (stereo not drawn)	16.4µM*	i	18.4µM*	i	-22.5%	-18.4%
COc1cccc(N2CCN(C(=O)C3CCC(=O)N(C4CCCCCC4)C3)CC2)c1 (stereo not drawn)	18.4µM*	i	14.6µM*	u	-9.0%	-13.1%
COc1ccc(C(=O)SC2=NCCS2)cc1OC	0.1%	i	-10.4%	i	3.2%	7.1%
CCN(CC)S(=O)(=O)c1cccc(NC(=O)COC(=O)C2CC3C=CC2C3)c1 (stereo not drawn)	-24.4%	i	u	i	-0.2%	-5.2%
COc1ccc(C(=O)N2CCOC2CNC(=O)C(=O)NCc2ccc(Cl)cc2)cc1 (stereo not drawn)	u	i	4.9%	23.1µM*	-10.4%	-6.0%
N#CN=c1snc(-c2ccccc2)n1-c1ccc(Br)cc1	u	u	u	i	x	x
O=C(NCc1ccc(F)cc1)c1cc(-c2ccncc2)nc2ccccc12	u	i	u	u	-1.0%	u
Cc1cccc(CNc2nc(-c3ccc(C(=O)N(C)C)cc3)nc3ccccc23)c1	2.91µM*	x	23.1µM*	x	x	x
CCn1cc2nc(SCC(=O)Nc3cccc(Cl)c3C)n(Cc3ccc(Cl)cc3)c(=O)c2n1	u	i	u	u	x	x
CCCCOc1ncnc2c1[nH]c1ccc(F)cc12	8.2µM*	18.4µM*	9.2µM*	6.51µM*	-5.2%	u
Cc1c(CNC2CCCCC2)c(C(=O)O)c(C)n1Cc1ccccc1F	5.7%	i	5.5%	u	x	x
Cc1nc(C(=O)NNC(=O)c2ccc(Cl)cc2)cs1	11.6µM*	u	16.4µM*	i	u	-35.3%
O=S(=O)(c1ccc(Cl)cc1)c1nc(-c2ccccc2Br)oc1NCc1ccccc1	13µM*	i	u	i	x	x

Assay outcomes from PubChem.
